Measured values: PubChem BioAssay (NCATS)
Results filed as inconclusive are left out. A number with no mark means an inactive call. Active and inactive are the calls of the source. Calls come from the whole dose curve.
Potency is the fitted concentration of half-maximal effect.

The molecules below were run against Cytochrome P450 1A2 (Homo sapiens) (UniProt P05177) (assay: p450-cyp1a2 (AID 410;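 for activity change, negative = inhibition: -100% = full effect of reference inhibitor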)). Conditions: recombinant CYP1A2, luciferin-ME demethylation, luminescence; series mostly up to 57 µM; activity change, negative = inhibition: at the top concentration.
Cytochrome P450 1A2 (Homo sapiens), sequence (P05177 whole entry, looked up): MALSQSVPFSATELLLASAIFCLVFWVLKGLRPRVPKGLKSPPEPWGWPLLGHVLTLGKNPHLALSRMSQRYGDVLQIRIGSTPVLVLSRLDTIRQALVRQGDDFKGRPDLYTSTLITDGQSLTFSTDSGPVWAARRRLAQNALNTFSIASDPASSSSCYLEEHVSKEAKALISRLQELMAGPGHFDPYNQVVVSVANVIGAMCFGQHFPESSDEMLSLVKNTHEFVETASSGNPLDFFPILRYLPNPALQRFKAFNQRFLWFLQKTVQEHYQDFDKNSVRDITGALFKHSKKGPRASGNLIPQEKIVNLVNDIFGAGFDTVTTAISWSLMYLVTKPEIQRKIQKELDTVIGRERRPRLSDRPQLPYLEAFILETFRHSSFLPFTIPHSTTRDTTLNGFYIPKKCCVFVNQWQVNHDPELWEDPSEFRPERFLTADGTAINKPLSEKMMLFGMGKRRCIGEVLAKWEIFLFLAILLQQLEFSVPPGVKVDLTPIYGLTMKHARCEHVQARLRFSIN
Experimental: The P450 gene superfamily is involved in metabolism and the clearance of xenobiotics. This assay used human CYP1A2 to measure the demethylation of luciferin 6' methyl ether (Luciferin-ME; Promega-Glo) to luciferin. The luciferin is then measured by luminescence after the addition of a luciferase detection regeant. Luciferin-ME concentration in the assay was equal to its Km for CYP1A2.
NCGC Assay Protocol Summary:
Two uL of enzyme and substrate mix (final concentrations: 20nM CYP1A2, 100uM Luciferin-ME, 100mM KPO4) were dispensed into a white, solid bottom 1536-well microtiter plate. 23nL of compound was transferred by a pin tool. The plate was incubated at room temperature for 10 min. Two uL of an NADPH regeneration solution (Promega supplied reagent) was dispensed and the reaction was allowed to continue for 60 min at room temperature. Then the reaction was stopped by reconstituted detection reagent. After another 20 min of incubation the plate was read on the ViewLux (Perkin Elmer) at 60 sec exposure and 2x2 binning. This protocol was carried out with Promega-Glo reagents and further information can be found at http://www.promega.com/tbs/tb325/tb325.pdf. Data were normalized to the to AC100 inhibition (57 uM furafylline).
In the case of `Cc1noc(C)c1-c1cc(NCc2cccs2)ncn1`, the Potency is reported as 0.794 µM (active).
In the case of `CN(CCOc1ccc(C[C@H](Nc2ccccc2C(=O)c2ccccc2)C(=O)O)cc1)c1ccccn1`, the “activity change, negative = inhibition” value is reported as -13.8%.
In the case of `CN1CCN(c2ncnc3ccc(-c4ccc5c(c4)OCO5)cc23)CC1`, the Potency is reported as 2.51 µM (active).
For `Cn1c(=O)c(-c2cc(F)cc(F)c2)nc2cnc(Oc3ccccc3)nc21`, the Potency was 2 µM (active).
`CN(C)Cc1ccccc1-c1nccc(N(C)C)n1` was tested, and the Potency was 12.6 µM (active).
For `FC(F)(F)c1ccccc1-c1nccc(NCc2cccs2)n1`, the Potency was 1.26 µM (active).
For `O=c1cnc2cnc(Nc3ccccc3)nc2n1C1CC1`, the Potency was 0.631 µM (active).
`N#Cc1ccccc1-c1ccc2ncnc(N3CCNCC3)c2c1` was tested, and the Potency was 3.98 µM (active).
`O=C(c1csnn1)N1CCC[C@@]2(CCN(c3ccccn3)C2)C1` was tested, and the “activity change, negative = inhibition” value was -10.2%.
In the case of `c1cncc(CNc2ncncc2-c2ccc3c(c2)OCO3)c1`, the Potency is reported as 0.398 µM (active).
For `O=C(c1ccco1)N1CCC[C@@]2(CCN(c3ccccc3)C2)C1`, the Potency was 7.94 µM (active).
For `Clc1ccccc1-c1cncnc1NCc1cccs1`, the Potency was 3.98 µM (active).
`COc1ccc(NC(=O)N2CCCC3(CCN(C(=O)c4c(C)noc4C)CC3)C2)cc1` was tested, and the “activity change, negative = inhibition” value was 12.3%.
With `COc1ccccc1-c1cc(NCc2cccnc2)ncn1` the Potency was 0.316 µM (active).
With `Cc1ccccc1-c1nccc(NCCN2CCOCC2)n1` the Potency was 5.01 µM (active).
With `CC(=O)NCCNc1nc(-c2ccccc2Cl)nc2ccccc12` the Potency was 7.94 µM (active).
With `COC(=O)N1CCC2(CC1)CN(c1cccc(-c3ccccc3)c1)C2` the “activity change, negative = inhibition” value was 2.5%.
With `CN(C)C(=O)c1ccc(-c2cc(NCc3cccnc3)ncn2)cc1` the Potency was 20 µM (active).
With `COCC(=O)N1CCC2(CCCN(Cc3cc(C(F)(F)F)cc(C(F)(F)F)c3)C2)CC1` the “activity change, negative = inhibition” value was 3.6%.
In the case of `CN(C)Cc1ccccc1-c1cc(N(C)Cc2ccco2)ncn1`, the Potency is reported as 15.8 µM (active).
In the case of `COCCNc1cc(-c2ccccc2CN(C)C)ncn1`, the “activity change, negative = inhibition” value is reported as -16.8%.
`CN(Cc1ccco1)c1ncncc1-c1ccccc1Cl` was tested, and the Potency was 25.1 µM (active).
With `O=c1c(-c2ccc(F)c(F)c2)nc2cncnc2n1C1CC1` the Potency was 0.1 µM (active).
`COc1ccc(C(=O)N2CCC3(CC2)CN(c2ccncc2)C3)cc1` was tested, and the “activity change, negative = inhibition” value was -5.4%.
With `N#Cc1cccc(-c2cc(NCc3cccs3)ncn2)c1` the Potency was 0.794 µM (active).
`COc1ccc(NC(=O)N2CCCC3(CCN(S(C)(=O)=O)CC3)C2)cc1` was tested, and the “activity change, negative = inhibition” value was -8.8%.
`CN(Cc1ccco1)c1ncnc2ccc(-c3ccccc3C(F)(F)F)cc12` was tested, and the Potency was 5.01 µM (active).
In the case of `COc1ncc2nc(CCc3ccccc3)c(=O)n(C3CC3)c2n1`, the Potency is reported as 3.16 µM (active).
`COc1ccc(CNc2ncnc3ccc(-c4ccccc4OC)cc23)c(OC)c1` was tested, and the Potency was 3.16 µM (active).
With `Cn1c(=O)c(-c2cccs2)nc2cnc(N3CCOCC3)nc21` the Potency was 5.01 µM (active).
In the case of `O=C(c1ccco1)N1CCC2(CC1)CN(c1ccc(-c3ccccc3)cc1)C2`, the Potency is reported as 1 µM (active).
For `COc1cccc(-c2ccc3ncnc(NCc4cccnc4)c3c2)c1`, the Potency was 0.251 µM (active).
For `COc1cccc(Cn2c(=O)c(-c3cccs3)nc3cnc(N(C)C)nc32)c1`, the Potency was 15.8 µM (active).
For `COCCNc1ncncc1-c1c(C)noc1C`, the “activity change, negative = inhibition” value was -12.6%.
`c1ncc(-c2ccoc2)c(NC2CC2)n1` was tested, and the Potency was 15.8 µM (active).
For `Cn1cccc1C(=O)N1CCC2(CCN(C(=O)Nc3cccc(F)c3)CC2)CC1`, the “activity change, negative = inhibition” value was -10.7%.
With `O=c1cnc2cnc(N3CCNCC3)nc2n1Cc1ccc(F)cc1` the Potency was 15.8 µM (active).
`c1cncc(CNc2ncncc2-c2cccnc2)c1` was tested, and the Potency was 5.01 µM (active).
`COc1ccc(CNc2cc(-c3ccoc3)ncn2)c(OC)c1` was tested, and the Potency was 15.8 µM (active).
For `COc1cccc(Nc2ncc3nc(C)c(=O)n(CCc4ccccc4)c3n2)c1`, the Potency was 5.01 µM (active).
